Here are results for eight compounds from PubChem BioAssay (NCI).

Test systems include HT29 colon; SNB-75 CNS; SNB-19 CNS; U251 CNS; PC-3 prostate; SK-MEL-5 melanoma; UACC-62 melanoma; LOX IMVI melanoma; SK-MEL-28 melanoma; SK-MEL-2 melanoma; EKVX NSCLC; SN12C renal; UO-31 renal; TK-10 renal; ACHN renal; CAKI-1 renal; CCRF-CEM leukemia; MOLT-4 leukemia; SR leukemia; A498 renal.
What all share (test): NCI-60 one-dose screen, 48 h (100 = growth as untreated, 0 = no growth, -100 = all killed)
Holding throughout (conditions): 10 µM

The panel holds about 83,000 compounds, 20% with a hit somewhere; the sample as a whole holds those more often.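 Single-dose data. Exposure time 48 hours. Values below 10 considered active.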 Values without a mark were called inactive. Activity calls are given as the source filed them.

In the case of `Nc1nc(N=Nc2ccc(O)cc2)cc(=O)[nH]1`, the growth in the assay with HT29 colon was 123%; in the assay on SNB-75 CNS, 119%; in the assay on SNB-19 CNS, 99.5%; in the assay on U251 CNS, 93.6%; in the assay on PC-3 prostate, 104%; in the assay on SK-MEL-5 melanoma, 96.6%. For the same compound, the growth in the assay with UACC-62 melanoma was 101%; in the assay on LOX IMVI melanoma, 93.7%; in the assay with SK-MEL-28 melanoma it was 106%; in the assay on SK-MEL-2 melanoma it was 144%; with EKVX NSCLC, 91.4%; in the assay with SN12C renal it was 101%. Also, the growth with UO-31 renal is 93.6%; in the assay with TK-10 renal, 120%; in the assay with ACHN renal, 105%; in the assay on CAKI-1 renal, 91.4%; with CCRF-CEM leukemia, 97.5%; in the assay with MOLT-4 leukemia it was 104%. Also, the growth in the assay with SR leukemia was 94.3%.

As to `CCN(CC)CCCOCCCNc1cc(OC)cc2cccnc12`, the growth with HT29 colon was 96.1%; in the assay on SNB-75 CNS it was 94.7%; in the assay on SNB-19 CNS, 91.4%; with U251 CNS, 91.5%; in the assay with PC-3 prostate, 86.6%; in the assay on SK-MEL-5 melanoma, 96.4%. For the same compound, the growth in the assay with UACC-62 melanoma was 82.1%; in the assay with LOX IMVI melanoma, 90.2%; in the assay on SK-MEL-28 melanoma, 103%; with SK-MEL-2 melanoma, 107%; in the assay on EKVX NSCLC, 96.4%; in the assay with SN12C renal it was 87.7%. For the same compound, the growth in the assay with UO-31 renal is 95.7%; with TK-10 renal, 137%; with ACHN renal it was 97.5%; in the assay on CAKI-1 renal, 103%; in the assay on A498 renal, 72%; in the assay on CCRF-CEM leukemia, 90.9%. In addition, the growth in the assay with MOLT-4 leukemia was 105%; in the assay with SR leukemia, 100%.

Regarding `Nc1ncn([C@@H]2O[C@H](CO)[C@@H](O)[C@H]2O)c(=O)n1`, the growth in the assay on HT29 colon is 19.9%; in the assay on SNB-75 CNS, 20.3%; in the assay with SNB-19 CNS, 46.6%; in the assay on U251 CNS, 19.6%; with PC-3 prostate, 31%; with SK-MEL-5 melanoma, 48.3%. In addition, the growth in the assay with UACC-62 melanoma was 12.5%; in the assay with LOX IMVI melanoma, -9.93% (active); in the assay on SK-MEL-28 melanoma, 34.8%; in the assay with SK-MEL-2 melanoma, -21.5% (active); in the assay on EKVX NSCLC, 107%; in the assay with SN12C renal, 14.8%. Further, the growth with UO-31 renal is 15%; in the assay with TK-10 renal, 40.5%; with ACHN renal, 11.8%; in the assay on CAKI-1 renal it was 22.3%; in the assay with A498 renal it was 28.5%; with MOLT-4 leukemia, 33.6%. In addition, the growth with SR leukemia was 7.12% (active).

As for `CNc1ccc(CSc2ccc(C)cc2)cc1`, the growth is 100% in the assay on HT29 colon; 60.7% in the assay on SNB-75 CNS; 93.3% with SNB-19 CNS; 52.4% in the assay with U251 CNS; 60% in the assay on PC-3 prostate; 67.7% in the assay on SK-MEL-5 melanoma. The growth in the assay with UACC-62 melanoma is 86.2%; in the assay on LOX IMVI melanoma it was 92.1%; with SK-MEL-28 melanoma it was 93.8%; with SK-MEL-2 melanoma, 96.8%; in the assay on EKVX NSCLC it was 102%; with SN12C renal it was 29.4%. Moreover, the growth is 24.1% in the assay on UO-31 renal; 86.1% in the assay with TK-10 renal; 108% with ACHN renal; 73.2% in the assay with CAKI-1 renal; 43.7% in the assay with CCRF-CEM leukemia; 82.6% with MOLT-4 leukemia. The growth with SR leukemia was 80.4%.

In the case of `COc1ccc2nc3ccccc3c(NCCNCC(C)O)c2c1` (stereo unspecified), the growth with HT29 colon is 1.38% (active); with SNB-75 CNS, 28.1%; in the assay on SNB-19 CNS it was 0.0735% (active); with U251 CNS it was 1.29% (active); in the assay with PC-3 prostate, 4.7% (active); in the assay on SK-MEL-5 melanoma, 10.3%. The growth in the assay on UACC-62 melanoma was -59.9% (active); in the assay with LOX IMVI melanoma, -47.1% (active); in the assay on SK-MEL-28 melanoma it was 8.18% (active); in the assay with SK-MEL-2 melanoma, -21.8% (active); with EKVX NSCLC it was 7.84% (active); with SN12C renal, -4.73% (active). The growth with UO-31 renal was 17.9%; with TK-10 renal, 8.4% (active); in the assay with ACHN renal it was -3.07% (active); in the assay on CAKI-1 renal, 42.5%; in the assay with A498 renal it was -48.5% (active); in the assay with CCRF-CEM leukemia, 5.94% (active). Also, the values for the growth in the assay with MOLT-4 leukemia and in the assay on SR leukemia were 6.77% (active) and 4.1% (active), respectively.

Regarding `NC1(C(=O)O)CSSC1`, the growth in the assay with HT29 colon is 90.7%; in the assay on SNB-75 CNS, 40.8%; with SNB-19 CNS, 36.4%; in the assay on U251 CNS, 15.1%; in the assay with PC-3 prostate it was 79.1%; in the assay with SK-MEL-5 melanoma it was 69.9%. Further, the growth with UACC-62 melanoma was 97.4%; in the assay with LOX IMVI melanoma, 32.2%; in the assay with SK-MEL-28 melanoma, 34.8%; in the assay on SK-MEL-2 melanoma it was 111%; in the assay with EKVX NSCLC it was 78.9%; in the assay with SN12C renal, 39.5%. Also, the growth with UO-31 renal was 57.6%; in the assay with TK-10 renal, 64.3%; with ACHN renal it was 49.4%; in the assay on CAKI-1 renal, 101%; in the assay with A498 renal, 56.2%; in the assay on CCRF-CEM leukemia it was 78.5%. For the same compound, the growth with MOLT-4 leukemia is 87.3%; in the assay on SR leukemia, 89.5%.

Turning to `Cc1cc2ccccc2nc1-c1ccccc1F`, the growth with HT29 colon was 119%; in the assay on SNB-75 CNS it was 112%; with SNB-19 CNS, 110%; in the assay with U251 CNS, 91.1%; in the assay on PC-3 prostate, 94.3%; in the assay on SK-MEL-5 melanoma, 102%. The growth is 105% in the assay on UACC-62 melanoma; 97.8% in the assay on LOX IMVI melanoma; 116% in the assay with SK-MEL-28 melanoma; 111% in the assay on SK-MEL-2 melanoma; 107% with EKVX NSCLC; 110% with SN12C renal. Moreover, the growth with UO-31 renal is 97.3%; in the assay on TK-10 renal, 130%; in the assay with ACHN renal, 112%; in the assay on CAKI-1 renal, 99%; in the assay with A498 renal, 96.2%; in the assay on CCRF-CEM leukemia, 96.9%. In addition, the results for the growth in the assay on MOLT-4 leukemia and in the assay with SR leukemia were 111% and 110%, respectively.

As to `CC12O[C@H](C[C@@H](O)[C@H]1O)n1c3ccccc3c3c4c(c5c6ccccc6n2c5c31)C(=O)N(CCCN)C4=O`, the growth is 11.3% in the assay with HT29 colon; 49.8% with SNB-75 CNS; 26.9% in the assay on SNB-19 CNS; 14.8% in the assay on U251 CNS; 34% in the assay on PC-3 prostate; 40.6% in the assay with SK-MEL-5 melanoma. The growth was 47.8% with UACC-62 melanoma; 1.96% (active) in the assay on LOX IMVI melanoma; 92.1% with SK-MEL-28 melanoma; 50.3% with SK-MEL-2 melanoma; 54.9% in the assay with EKVX NSCLC; 36.2% with SN12C renal. The growth in the assay with UO-31 renal was 57.6%; in the assay with TK-10 renal it was 38.8%; with ACHN renal, 79.4%; with A498 renal, 42.3%; in the assay with CCRF-CEM leukemia it was 11.2%; in the assay with MOLT-4 leukemia, -3.13% (active). Besides, the growth with SR leukemia is 0.745% (active).
